# Data taken from PubChem BioAssay (EPA / NIEHS).
# Results filed as inconclusive are left out. Calls of active or inactive are those of the source. The calls were made as follows: active = hit-call score of the fitted dose curve at least 0.9, where 1 is the maximum; inconclusive = response in the unintended direction; inactive = score below 0.9.
# What was measured:
# [1] = molecular target: Luciferin 4-monooxygenase (Photinus pyralis) (UniProt P08659); test: CCTE_Simmons_QuantiLum_inhib_2: CCTE's Firefly Luciferase Inhibition Assay, Simmons Lab (AID 2283767);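 as to AC50: potency for inhibitors that lower luciferase luminescence relative to DMSO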
# Chain of Luciferin 4-monooxygenase (Photinus pyralis) (P08659 whole entry, looked up): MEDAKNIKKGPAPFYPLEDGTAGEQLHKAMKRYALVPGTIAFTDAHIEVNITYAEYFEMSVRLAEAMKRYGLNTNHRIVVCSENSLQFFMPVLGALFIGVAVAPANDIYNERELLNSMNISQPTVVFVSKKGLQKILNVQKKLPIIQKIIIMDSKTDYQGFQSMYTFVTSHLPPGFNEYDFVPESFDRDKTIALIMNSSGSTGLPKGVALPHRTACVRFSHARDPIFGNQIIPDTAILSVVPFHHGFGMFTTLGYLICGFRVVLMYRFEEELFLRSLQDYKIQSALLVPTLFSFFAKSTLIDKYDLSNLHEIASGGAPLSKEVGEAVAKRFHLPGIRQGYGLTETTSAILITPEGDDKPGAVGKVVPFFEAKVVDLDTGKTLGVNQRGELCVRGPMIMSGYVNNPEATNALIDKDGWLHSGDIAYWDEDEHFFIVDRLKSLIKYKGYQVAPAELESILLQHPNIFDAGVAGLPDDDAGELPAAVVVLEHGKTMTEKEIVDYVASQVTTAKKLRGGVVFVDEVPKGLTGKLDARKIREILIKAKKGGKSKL
# In short: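 First, 5 ng purified luciferase in phosphate buffer with BSA is dispensed per well. Next, test chemicals (5 nM to 87.5 uM final, 0.5% DMSO) are added and incubated 30 min at 37C in darkness. Finally, luciferin reagent is injected and luminescence read kinetically.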
# [2] = ACEA_AR_agonist_AUC_viability: ACEA Biosciences xCELLigence Real-Time Cell Analysis on Androgen Receptor Agonism for Viability (AID 2283775);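 as to AC50: viability read 80 hours after compound addition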
# In short: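 22Rv1 cells; impedance growth kinetics; 8-pt 1:4 dilutions from 100 uM top final, ≤0.5% DMSO; n = 2; 80 h read; AUC viability, loss-of-signal vs DMSO.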
compound,measurement,setting,value
CC(=O)N1CCN(c2ccc(OC[C@H]3CO[C@](Cn4ccnc4)(c4ccc(Cl)cc4Cl)O3)cc2)CC1,outcome,[1],inactive
same,AC50,[2],29.2 µM (active)
O=c1ccc2ccccc2o1,outcome,[2],inactive
COc1cc(C(=O)NC2CCN(C)CC2)ccc1Nc1ncc2c(n1)N(C1CCCC1)CC(F)(F)C(=O)N2C,outcome,[1],inactive
same,AC50,[2],0.00301 µM (active)
CC(C)(C)c1csc(-c2cc3cc(OCc4ccccc4CC(=O)O)ccc3o2)n1,AC50,[1],10.7 µM (active)
same,AC50,[2],21.1 µM (active)
O=C1O[C@H]([C@@H](O)CO)C(O)=C1O,outcome,[1],inactive
same,outcome,[2],inactive
Cc1cc2c(cc1C(F)(F)F)N(C(=O)Nc1ccc(Oc3cccnc3C)nc1)CC2,AC50,[2],17.1 µM (active)
CCCC(=O)OCCC(C)C,outcome,[2],inactive
